About 8,800 targets were measured; listed, in parts, are those with a hit and a random draw of the rest. About 0.5% of all pairs of compound and target were hits. A number with no mark means an inactive call.
Tests used:
Experiment in all cases: log2 fold change, soluble protein after heating vs DMSO (PISA); higher = thermal stabilisation; K562 lysate, 10 uM; active = over 0.2 and 3.5 SD of the protein, either way, in both replicates (recomputed)
erlotinib = compound: C#Cc1cccc(Nc2ncnc3cc(OCCOC)c(OCCOC)cc23)c1 [erlotinib]
How it was run: (§1)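 To prepare the extract, K562 pellets were dounce-homogenised in PBS pH 7.4 with 1 mM MgCl2, giving crude material at 1 mg/mL protein. This was treated with 10 μM compound for 30 min, then heated in aliquots for 3 min over 48°C-58°C before pooling and addition of NP-40 to 0.5% at 4°C. Centrifugation at 21,000xg for 90 min left soluble protein in the supernatant, which TMTpro 16plex LC-MS/MS quantified with equalised channel sums. Results are log-two fold changes in thermal stability compared with solvent controls, from duplicates.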

[1] = compound: C/C(=N\NC(=O)C1=CC(=CC=C1)S(=O)(=O)N2CCOCC2)/C3=C(C=CC(=C3)Cl)O
How it was run: as §1

[2] = compound: C1=CC(=CC=C1C2=NC3=C(N2)C=C(C=C3)C(=O)N)OC4=CC=C(C=C4)Cl
How it was run: as §1

[3] = compound: C1=CC2=C(C=CC(=C2)/C=C\3/C(=O)NC(=NCC4=CC=CS4)S3)N=C1
How it was run: as §1

[4] = compound: C1=CC2=NC=CN=C2C=C1/C=C/3\C(=O)NC(=O)S3
How it was run: as §1

[5] = compound: C1=CC=C(C=C1)C2=NC(=C(N2)C3=CC=NC=C3)C4=CC(=C(C=C4)Cl)O
How it was run: as §1

[6] = compound: C1=CC=C2C(=C1)C3=NNC4=CC=CC(=C43)C2=O
How it was run: as §1

[7] = compound: C1CCN(C1)C(=O)NC2=CC=CC(=C2)NC3=NC=C(C(=N3)NCCC4=CN=CN4)Br
How it was run: as §1

[8] = compound: C1CN(CCC1(CC2=CC=C(C=C2)Cl)N)C3=NC=NC4=C3C=CN4
How it was run: as §1

IRAK-1-4 Inhibitor I = compound: C1COCCN1CCN2C3=CC=CC=C3N=C2NC(=O)C4=CC(=CC=C4)[N+](=O)[O-] [IRAK-1-4 Inhibitor I]
How it was run: as §1

ibrutinib = compound: C=CC(=O)N1CCC[C@@H](n2nc(-c3ccc(Oc4ccccc4)cc3)c3c(N)ncnc32)C1 [ibrutinib]
How it was run: as §1

[9] = compound: CC(=O)c1cnc2ccc(-c3cc(Cl)c(O)c(Cl)c3)nc2c1N[C@H]1CC[C@H](CN(C)C)CC1
How it was run: as §1

ralimetinib = compound: CC(C)(C)Cn1c(N)nc2ccc(-c3[nH]c(C(C)(C)C)nc3-c3ccc(F)cc3)nc21 [ralimetinib]
How it was run: as §1

[10] = compound: CC(C)(O)CC(=O)NCCn1ccc2ncnc(Nc3ccc(Oc4cccc(C(F)(F)F)c4)c(Cl)c3)c21
How it was run: as §1

[11] = compound: CC(C)C1=C2N=C(C=C(N2N=C1)NCC3=CC=CC=C3)NCCCCCCN
How it was run: as §1

[12] = compound: CC1=C(C(CC(=O)N1)C2=CC=C(C=C2)C(F)(F)F)C(=O)NC3=C(C=C4C(=C3)C=NN4)F
How it was run: as §1

[13] = compound: CC1=C(C2=C(C=C1)C(=O)C3=CC=CC=C3N2CCCN)C
How it was run: as §1

[14] = compound: CC1=C(C=C(C=C1)NC(=O)C2=CC(=CC=C2)C(C)(C)C#N)NC3=CC4=C(C=C3)N=CN(C4=O)C
How it was run: as §1

[15] = compound: CC1=C(C=C(C=C1)NC(=O)C2=CC(=CC=C2)N(C)C)NC(=O)C3=CC=C(C=C3)O
How it was run: as §1

[16] = compound: CC1=CC=C(C=C1)SC2=C3C=C(SC3=CN=C2)C(=O)N
How it was run: as §1

Chain of UniProt Q99574 (Q99574 whole entry, looked up): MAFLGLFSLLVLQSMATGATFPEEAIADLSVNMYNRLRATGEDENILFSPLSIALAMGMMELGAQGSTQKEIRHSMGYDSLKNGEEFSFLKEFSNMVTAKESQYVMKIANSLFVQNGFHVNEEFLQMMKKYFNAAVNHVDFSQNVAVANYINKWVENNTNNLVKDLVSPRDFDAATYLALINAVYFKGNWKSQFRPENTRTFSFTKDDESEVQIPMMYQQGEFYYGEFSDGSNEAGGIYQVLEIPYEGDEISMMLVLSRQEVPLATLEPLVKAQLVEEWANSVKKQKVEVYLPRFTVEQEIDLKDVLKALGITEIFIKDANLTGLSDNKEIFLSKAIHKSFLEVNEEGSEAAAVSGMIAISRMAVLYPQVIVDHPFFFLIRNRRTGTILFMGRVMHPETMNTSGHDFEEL
Chain of UniProt P61586 (P61586 whole entry, looked up): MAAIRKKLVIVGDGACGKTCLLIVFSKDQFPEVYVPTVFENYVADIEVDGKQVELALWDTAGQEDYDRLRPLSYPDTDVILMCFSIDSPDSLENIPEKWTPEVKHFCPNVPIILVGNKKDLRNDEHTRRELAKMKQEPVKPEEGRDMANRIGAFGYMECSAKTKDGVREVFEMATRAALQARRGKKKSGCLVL
Chain of UniProt Q6GYQ0 (Q6GYQ0 whole entry, looked up): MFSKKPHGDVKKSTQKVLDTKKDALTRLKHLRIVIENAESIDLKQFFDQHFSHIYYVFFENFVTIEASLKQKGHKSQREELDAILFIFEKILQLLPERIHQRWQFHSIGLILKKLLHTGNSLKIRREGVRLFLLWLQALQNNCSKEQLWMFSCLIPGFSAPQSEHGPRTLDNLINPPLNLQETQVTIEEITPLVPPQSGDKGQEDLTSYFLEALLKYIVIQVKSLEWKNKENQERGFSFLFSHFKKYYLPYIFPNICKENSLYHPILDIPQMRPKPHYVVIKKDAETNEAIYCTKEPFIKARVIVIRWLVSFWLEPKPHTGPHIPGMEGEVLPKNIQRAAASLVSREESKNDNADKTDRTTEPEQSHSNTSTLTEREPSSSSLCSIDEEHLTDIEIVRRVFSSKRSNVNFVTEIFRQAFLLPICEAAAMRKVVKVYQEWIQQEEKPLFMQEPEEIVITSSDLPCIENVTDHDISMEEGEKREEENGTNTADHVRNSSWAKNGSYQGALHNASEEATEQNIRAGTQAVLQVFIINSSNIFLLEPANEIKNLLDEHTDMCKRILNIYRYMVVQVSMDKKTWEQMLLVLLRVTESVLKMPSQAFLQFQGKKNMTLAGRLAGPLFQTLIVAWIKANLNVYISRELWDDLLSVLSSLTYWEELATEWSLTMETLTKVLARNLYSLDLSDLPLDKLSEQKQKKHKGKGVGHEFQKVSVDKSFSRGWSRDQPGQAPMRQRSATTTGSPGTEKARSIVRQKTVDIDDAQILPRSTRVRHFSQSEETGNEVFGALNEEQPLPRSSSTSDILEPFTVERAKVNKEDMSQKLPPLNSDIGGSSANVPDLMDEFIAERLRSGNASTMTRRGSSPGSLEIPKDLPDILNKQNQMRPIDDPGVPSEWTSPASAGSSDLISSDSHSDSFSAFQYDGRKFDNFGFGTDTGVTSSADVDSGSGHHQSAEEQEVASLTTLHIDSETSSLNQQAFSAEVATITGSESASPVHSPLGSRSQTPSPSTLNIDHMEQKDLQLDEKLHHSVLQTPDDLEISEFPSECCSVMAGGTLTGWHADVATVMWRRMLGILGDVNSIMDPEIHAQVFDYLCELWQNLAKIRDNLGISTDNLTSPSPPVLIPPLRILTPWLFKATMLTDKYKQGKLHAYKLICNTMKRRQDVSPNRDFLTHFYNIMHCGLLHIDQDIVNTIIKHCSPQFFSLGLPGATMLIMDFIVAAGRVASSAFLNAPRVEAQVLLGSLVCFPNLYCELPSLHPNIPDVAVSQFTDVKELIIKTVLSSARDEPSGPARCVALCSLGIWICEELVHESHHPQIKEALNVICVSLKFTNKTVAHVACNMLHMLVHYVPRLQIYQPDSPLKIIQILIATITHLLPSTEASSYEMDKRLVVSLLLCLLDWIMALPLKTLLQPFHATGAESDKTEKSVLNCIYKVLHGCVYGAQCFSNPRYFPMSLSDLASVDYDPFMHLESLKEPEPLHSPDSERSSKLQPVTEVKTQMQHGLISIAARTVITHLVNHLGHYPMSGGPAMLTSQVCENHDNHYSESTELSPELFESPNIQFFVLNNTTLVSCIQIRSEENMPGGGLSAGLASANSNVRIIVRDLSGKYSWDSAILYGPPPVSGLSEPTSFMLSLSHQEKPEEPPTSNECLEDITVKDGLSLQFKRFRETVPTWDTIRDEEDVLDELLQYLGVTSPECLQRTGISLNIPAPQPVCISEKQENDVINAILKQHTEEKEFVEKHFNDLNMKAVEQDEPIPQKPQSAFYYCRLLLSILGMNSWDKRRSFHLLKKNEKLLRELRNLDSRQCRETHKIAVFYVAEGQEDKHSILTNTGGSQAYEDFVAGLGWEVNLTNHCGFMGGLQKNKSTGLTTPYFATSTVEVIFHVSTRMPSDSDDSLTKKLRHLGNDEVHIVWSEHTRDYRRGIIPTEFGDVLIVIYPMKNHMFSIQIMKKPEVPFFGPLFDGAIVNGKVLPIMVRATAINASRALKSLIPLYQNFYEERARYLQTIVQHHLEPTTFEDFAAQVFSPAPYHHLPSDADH
Chain of UniProt Q6NUQ1 (Q6NUQ1 whole entry, looked up): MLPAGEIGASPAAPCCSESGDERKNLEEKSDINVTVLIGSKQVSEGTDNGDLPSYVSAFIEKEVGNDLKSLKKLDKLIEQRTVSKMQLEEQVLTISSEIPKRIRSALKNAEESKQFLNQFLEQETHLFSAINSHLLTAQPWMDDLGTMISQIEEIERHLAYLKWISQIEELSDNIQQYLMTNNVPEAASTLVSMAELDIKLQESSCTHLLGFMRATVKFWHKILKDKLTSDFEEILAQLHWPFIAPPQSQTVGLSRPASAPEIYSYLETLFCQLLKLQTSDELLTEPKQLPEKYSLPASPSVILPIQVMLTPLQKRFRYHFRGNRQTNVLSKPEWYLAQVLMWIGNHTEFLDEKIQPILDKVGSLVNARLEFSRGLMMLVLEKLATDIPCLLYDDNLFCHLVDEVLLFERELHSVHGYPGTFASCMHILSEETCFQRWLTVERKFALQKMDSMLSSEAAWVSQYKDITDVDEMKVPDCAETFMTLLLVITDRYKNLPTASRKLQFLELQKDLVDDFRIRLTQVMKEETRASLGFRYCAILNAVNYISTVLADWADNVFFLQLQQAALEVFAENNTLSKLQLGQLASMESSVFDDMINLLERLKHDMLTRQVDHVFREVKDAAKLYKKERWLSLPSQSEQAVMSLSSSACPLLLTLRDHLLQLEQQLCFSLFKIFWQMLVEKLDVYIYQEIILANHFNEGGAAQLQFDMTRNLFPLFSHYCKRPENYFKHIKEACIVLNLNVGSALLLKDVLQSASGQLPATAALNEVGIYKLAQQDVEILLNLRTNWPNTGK
Chain of UniProt Q5XPI4 (Q5XPI4 whole entry, looked up): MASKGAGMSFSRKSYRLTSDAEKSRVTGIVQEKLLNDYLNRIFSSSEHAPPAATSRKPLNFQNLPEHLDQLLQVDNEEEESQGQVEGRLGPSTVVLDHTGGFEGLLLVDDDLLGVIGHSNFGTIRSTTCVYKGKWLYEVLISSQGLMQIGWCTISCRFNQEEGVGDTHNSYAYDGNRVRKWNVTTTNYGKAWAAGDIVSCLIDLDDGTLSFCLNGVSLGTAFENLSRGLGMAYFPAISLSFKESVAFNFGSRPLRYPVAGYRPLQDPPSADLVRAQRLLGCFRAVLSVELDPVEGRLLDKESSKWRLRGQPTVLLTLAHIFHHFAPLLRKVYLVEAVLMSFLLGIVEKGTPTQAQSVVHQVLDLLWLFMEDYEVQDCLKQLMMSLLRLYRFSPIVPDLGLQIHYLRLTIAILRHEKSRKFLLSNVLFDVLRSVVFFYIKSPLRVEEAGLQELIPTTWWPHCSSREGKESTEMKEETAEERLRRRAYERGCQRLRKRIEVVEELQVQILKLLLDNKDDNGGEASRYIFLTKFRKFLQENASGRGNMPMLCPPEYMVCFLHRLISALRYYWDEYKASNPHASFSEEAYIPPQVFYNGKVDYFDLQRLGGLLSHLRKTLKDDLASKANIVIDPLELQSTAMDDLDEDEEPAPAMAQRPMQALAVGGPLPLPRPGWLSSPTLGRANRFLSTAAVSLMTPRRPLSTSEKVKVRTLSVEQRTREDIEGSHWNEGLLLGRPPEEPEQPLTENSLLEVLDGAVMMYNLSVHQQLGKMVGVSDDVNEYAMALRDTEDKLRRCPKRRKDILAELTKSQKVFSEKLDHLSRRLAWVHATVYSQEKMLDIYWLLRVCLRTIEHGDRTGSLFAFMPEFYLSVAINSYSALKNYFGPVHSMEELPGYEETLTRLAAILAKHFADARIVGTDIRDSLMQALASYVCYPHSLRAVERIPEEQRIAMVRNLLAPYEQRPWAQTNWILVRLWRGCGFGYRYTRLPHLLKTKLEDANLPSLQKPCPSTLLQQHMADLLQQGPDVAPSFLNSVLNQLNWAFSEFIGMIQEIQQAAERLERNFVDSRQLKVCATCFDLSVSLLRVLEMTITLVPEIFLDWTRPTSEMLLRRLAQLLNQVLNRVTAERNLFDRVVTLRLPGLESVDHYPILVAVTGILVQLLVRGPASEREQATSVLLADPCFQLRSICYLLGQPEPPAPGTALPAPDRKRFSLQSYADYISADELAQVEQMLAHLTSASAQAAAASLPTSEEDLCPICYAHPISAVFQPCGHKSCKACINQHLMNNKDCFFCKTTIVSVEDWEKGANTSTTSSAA
Chain of UniProt Q9HBH5 (Q9HBH5 whole entry, looked up): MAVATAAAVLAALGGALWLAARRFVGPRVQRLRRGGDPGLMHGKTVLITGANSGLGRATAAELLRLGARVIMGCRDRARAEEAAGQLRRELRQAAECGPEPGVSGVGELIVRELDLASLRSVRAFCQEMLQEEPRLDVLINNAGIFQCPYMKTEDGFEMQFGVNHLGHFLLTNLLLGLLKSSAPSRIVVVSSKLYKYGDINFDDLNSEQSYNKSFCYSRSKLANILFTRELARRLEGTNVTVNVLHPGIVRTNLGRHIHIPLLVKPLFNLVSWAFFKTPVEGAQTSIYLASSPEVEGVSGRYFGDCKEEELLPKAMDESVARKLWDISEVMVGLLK

Target | log2 fold change (erlotinib) | log2 fold change [1] | log2 fold change [2] | log2 fold change [3] | log2 fold change [4] | log2 fold change [5] | log2 fold change [6] | log2 fold change [7] | log2 fold change [8] | log2 fold change (IRAK-1-4 Inhibitor I) | log2 fold change (ibrutinib) | log2 fold change [9] | log2 fold change (ralimetinib) | log2 fold change [10] | log2 fold change [11] | log2 fold change [12] | log2 fold change [13] | log2 fold change [14] | log2 fold change [15] | log2 fold change [16]
RPL31 (UniProt P62899) | -0.018 | -0.097 | -0.03 | -0.01 | 0.001 | 0 | 0.038 | 0.043 | -0.039 | 0.026 | -0.031 | -0.011 | 0.009 | -0.022 | 0.003 | -0.06 | -0.043 | -0.013 | -0.021 | 0.016
SERPINI1 (UniProt Q99574) | -0.003 | -0.021 | -0.037 | 0.027 | 0.054 | -0.007 | -0.117 | 0.029 | 0.038 | 0.031 | 0.063 | 0.075 | 0.001 | 0.024 | 0.005 | 0.056 | 0.004 | -0.024 | -0.028 | -0.054
SEC16A isoform 5 (UniProt O15027) | 0.006 | -0.019 | 0.025 | -0.016 | -0.031 | -0.038 | -0.085 | -0.022 | 0.002 | -0.005 | 0.035 | -0.021 | -0.013 | 0.015 | 0.01 | 0.019 | 0.004 | -0.121 | 0.011 | -0.031
RANBP2 (UniProt P49792) | 0.017 | 0.014 | -0.004 | -0.011 | -0.012 | -0.004 | -0.038 | -0.001 | -0.007 | -0.019 | 0.001 | -0.01 | 0.018 | -0.009 | -0.01 | 0.011 | 0.007 | 0 | 0.018 | -0.001
RABL3 (UniProt Q5HYI8) | 0.706 (active) | -0.019 | -0.025 | 0.011 | 0.008 | 0.96 (active) | -0.041 | 0.015 | 0.017 | 0.48 | 0.017 | 0.014 | 0.153 | -0.05 | -0.047 | 0.021 | -0.043 | 0.003 | -0.141 | 0.014
RALGAPA1 isoform 6 (UniProt Q6GYQ0) | 0.056 | -0.093 | 0.098 | 0.065 | -0.105 | -0.064 | -0.015 | -0.042 | 0.031 | 0.004 | 0.047 | -0.06 | 0.01 | 0.002 | -0.01 | -0.039 | 0.02 | -0.007 | 0.038 | -0.081
REEP5 (UniProt Q00765) | 0.017 | -0.041 | 0.022 | 0.036 | 0.001 | -0.008 | -0.077 | -0.008 | 0.015 | 0.025 | 0.043 | 0.004 | -0.014 | -0.01 | -0.037 | 0.017 | -0.039 | 0.004 | -0.016 | -0.042
RANBP6 (UniProt O60518) | 0.045 | -0.043 | -0.003 | -0.034 | 0.061 | 0.027 | 0.021 | 0.044 | -0.019 | 0.04 | -0.034 | -0.05 | 0.025 | -0.066 | -0.034 | -0.005 | -0.017 | -0.009 | 0.026 | 0.009
RASA3 (UniProt Q14644) | 0.02 | -0.089 | 0.045 | -0.001 | 0.046 | 0.021 | 0.004 | -0.043 | -0.005 | 0.02 | 0 | -0.031 | -0.012 | -0.054 | 0.02 | -0.048 | 0.031 | -0.026 | -0.018 | -0.078
RHOA (UniProt P61586) | 0.001 | -0.093 | 0.049 | -0.093 | -0.09 | 0.064 | 0.038 | -0.022 | 0.039 | -0.022 | 0.36 | -0.041 | 0.014 | 0.094 | 0.031 | 0.003 | 0.093 | -0.02 | -0.022 | -0.006
RAB8B (UniProt Q92930) | 0.013 | -0.042 | 0.049 | 0.113 | 0.004 | 0.034 | 0.125 | 0 | -0.006 | 0.035 | -0.03 | -0.018 | -0.035 | -0.013 | -0.003 | 0.051 | -0.001 | 0.01 | 0.099 | -0.06
RDH14 (UniProt Q9HBH5) | -0.019 | 0.021 | -0.056 | -0.049 | 0.037 | 0.021 | 0.024 | 0.036 | -0.057 | 0.018 | 0.017 | 0.061 | 0.072 | 0.089 | 0.012 | -0.031 | 0.053 | -0.073 | 0.032 | -0.012
RNF123 (UniProt Q5XPI4) | 0.058 | 0.016 | -0.008 | 0.029 | 0.019 | -0.015 | -0.035 | -0.005 | 0.044 | -0.019 | 0.028 | 0.017 | 0.029 | -0.042 | -0.003 | -0.02 | 0.001 | 0.027 | -0.016 | 0.022
RBBP8 isoform 2 (UniProt Q99708) | 0.073 | -0.129 | -0.031 | 0.074 | 0.295 (active) | -0.004 | -0.019 | -0.017 | -0.032 | 0.033 | -0.204 | 0.005 | -0.086 | 0.011 | -0.006 | 0.003 | -0.018 | -0.066 | -0.006 | -0.143
RFC5 (UniProt P40937) | 0.02 | 0.024 | -0.025 | 0.036 | -0.012 | 0.029 | -0.074 | 0.004 | 0.023 | 0.019 | -0.038 | -0.001 | 0.046 | 0.02 | 0.012 | -0.002 | -0.009 | 0.014 | 0.025 | 0.018
RINT1 (UniProt Q6NUQ1) | 0.056 | 0.029 | -0.01 | 0.012 | 0.03 | -0.042 | -0.048 | -0.029 | 0.067 | 0.074 | 0.011 | 0.07 | 0.05 | -0.094 | 0.016 | -0.066 | -0.064 | -0.02 | 0.012 | 0.016
